Test [1] can be described thus: CEETOX_H295R_DOC: CeeTox H295R High-throughput Steroidogenesis Assay for DOC (AID 2283439). As to conditions: actives raise or lower the signal. An outline of the steps:
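H295R, fsk 10 uM ×48 h pre, cmpd ×48 h (0.1% DMSO). Media → MTBE extr. → LC-MS/MS, DOC. Bidirectional fit vs DMSO; MTT viability same wells, re-test diluted if <70%.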

Test [2] can be described thus: CEETOX_H295R_ESTRADIOL: CeeTox H295R High-throughput Steroidogenesis Assay for Estradiol (AID 2283440).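 Further: estradiol secreted into medium quantified by LC-MS/MS after dansyl derivatisation.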 The note with it: actives raise or lower the signal. An outline of the steps: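 Following OECD 456 with minor changes, H295R cells received 10 uM forskolin for 48 h and then test chemical for 48 h. Hormone output was read by HPLC-MS/MS, with cytotoxic concentrations diluted until MTT viability reached ≥70%.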

A short description of test [3]: CEETOX_H295R_ESTRONE: CeeTox H295R High-throughput Steroidogenesis Assay for Estrone (AID 2283441).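 Further: estrone secreted into medium measured by LC-MS/MS after dansyl derivatization.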 As to conditions: actives raise or lower the signal. In short, it runs like this:
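Forskolin-stimulated H295R cells are treated 48 h with chemical, and estrone in the medium is measured by LC-MS/MS. Activity is fitted in both directions relative to DMSO controls, with chemicals diluted until MTT viability reaches at least 70%.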

A short description of test [4]: CEETOX_H295R_PROG: CeeTox H295R High-throughput Steroidogenesis Assay for Progesterone (PROG) (AID 2283442).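 On AC50: human H295R adrenal cells primed with 10 µM forskolin before dosing; progesterone secreted into medium by H295R cells measured by HPLC-MS/MS.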 The note with it: actives raise or lower the signal. In short, it runs like this: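 Adrenal H295R line, forskolin-stimulated (10 uM, 48 h) before dosing. 48 h exposure, 0.1% DMSO vehicle. Secreted progesterone by reverse-phase HPLC with ESI+ MS/MS quantification; DMSO-normalised bidirectional curve fit.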

Read-out in test [5]: Tumor necrosis factor receptor superfamily member 6 (Homo sapiens) (UniProt P25445)
Put plainly: LTEA_HepaRG_FAS: Life Technologies and Expression Analysis (LTEA) Assay for Fas cell surface death receptor (FAS) using HepaRG (AID 2283447). The note with it: mRNA level, 48 h; actives raise or lower the signal. In short, it runs like this:
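Differentiated HepaRG cells in serum-free induction medium were exposed 48 h to 8 half-log concentrations up to 100 uM in 0.5% DMSO, in duplicate. FAS mRNA was measured by qRT-PCR normalised to ACTB, GAPDH and POLR2A; bidirectional fit versus DMSO.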

Read-out in test [6]: Fatty acid synthase (Homo sapiens) (UniProt P49327)
Put plainly: LTEA_HepaRG_FASN: Life Technologies and Expression Analysis (LTEA) Assay for Fatty Acid Synthase (FASN) using HepaRG (AID 2283448). As to conditions: mRNA level, 48 h; actives raise or lower the signal. In short, it runs like this:
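In human HepaRG cultures, 48 h chemical exposure (up to 100 uM, 0.5% DMSO) preceded TaqMan qRT-PCR of FASN.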

Read-out in test [7]: Cyclin D2 (CCND2), CCND2 (gene 894)
In words: LTEA_HepaRG_CCND2: Life Technologies and Expression Analysis (LTEA) Assay for Cyclin D2 (CCND2) using HepaRG (AID 2283449).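 Further: CCND2 transcript measured by TaqMan qRT-PCR and normalised to three housekeeping genes.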 The note with it: mRNA level, 48 h; actives raise or lower the signal. In short, it runs like this:
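HepaRG, 48 h dosing, 8-pt half-log curve from 100 uM, 0.5% DMSO; duplicate wells. Readout: CCND2 transcript by microfluidic qRT-PCR, housekeeping-normalised; bidirectional fit vs DMSO baseline.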

Read-out in test [8]: Cyclin Dependent Kinase Inhibitor 1A (CDKN1A), CDKN1A (gene 1026)
Put plainly: LTEA_HepaRG_CDKN1A: Life Technologies and Expression Analysis (LTEA) Assay for Cyclin Dependent Kinase Inhibitor 1A (CDKN1A) using HepaRG (AID 2283450). The note with it: mRNA level, 48 h; actives raise or lower the signal. In short, it runs like this:
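Cryopreserved HepaRG cells were plated and cultured 48 h, then switched to serum-free induction medium. Chemicals (eight half-log concentrations, top 100 uM, 0.5% DMSO) were applied for 48 h. Lysates underwent qRT-PCR for CDKN1A with housekeeping normalization.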

Read-out in test [9]: Cyclin D1 (CCND1), CCND1 (gene 595)
In words: LTEA_HepaRG_CCND1: Life Technologies and Expression Analysis (LTEA) Assay for Cyclin D1 (CCND1) using HepaRG (AID 2283451). The note with it: mRNA level, 48 h; actives raise or lower the signal. An outline of the steps: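 Human liver HepaRG line; 48 h dosing, 8 conc. ≤100 uM, 0.5% DMSO; TaqMan qRT-PCR mRNA, 3 housekeeping genes; bidirectional curve fit vs DMSO.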

Read-out in test [10]: catalase (CAT), CAT (gene 847)
Put plainly: LTEA_HepaRG_CAT: Life Technologies and Expression Analysis (LTEA) Assay for catalase (CAT) using HepaRG (AID 2283452). As to conditions: mRNA level, 48 h; actives raise or lower the signal. An outline of the steps:
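HepaRG cells in serum-free induction medium, 0.5% DMSO vehicle, exposed 48 h in duplicate over 8 half-log concentrations from 100 uM. CAT mRNA measured by qRT-PCR, normalized to ACTB, GAPDH, POLR2A; bidirectional fit versus DMSO.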

Read-out in test [11]: flavin-containing dimethylaniline monooxygenases 3 (FMO3), FMO3 (gene 2328)
Put plainly: LTEA_HepaRG_FMO3: Life Technologies and Expression Analysis (LTEA) Assay for flavin-containing dimethylaniline monooxygenases 3 (FMO3) using HepaRG (AID 2283453). As to conditions: mRNA level, 48 h; actives raise or lower the signal. An outline of the steps: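 Eight-point concentration-response in serum-free HepaRG cultures (top 100 uM, 0.5% DMSO, 48 h). Read-out: FMO3 mRNA level normalized to three endogenous control genes, fitted bidirectionally versus vehicle.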

Read-out in test [12]: CFLAR gene, CFLAR (gene 8837)
In words: LTEA_HepaRG_CFLAR: Life Technologies and Expression Analysis (LTEA) Assay for CFLAR gene using HepaRG (AID 2283455). The note with it: mRNA level, 48 h; actives raise or lower the signal. In short, it runs like this: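 qRT-PCR read-out (Fluidigm/TaqMan) of CFLAR mRNA, normalized to three housekeeping genes, in differentiated human HepaRG cells after 48 h chemical exposure; 8-point half-log series from 100 uM in 0.5% DMSO; bidirectional curve fitting versus DMSO.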

Read-out in test [13]: Forkhead box O1 (FOXO1), FOXO1 (gene 2308)
In words: LTEA_HepaRG_FOXO1: Life Technologies and Expression Analysis (LTEA) Assay for Forkhead box O1 (FOXO1) using HepaRG (AID 2283456). As to conditions: mRNA level, 48 h; actives raise or lower the signal. An outline of the steps: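 HepaRG, 48 h exposure, 8-pt half-log series from 100 uM in 0.5% DMSO, duplicates; Fluidigm qRT-PCR mRNA, housekeeping-normalised; bidirectional fit vs DMSO baseline.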

Test [14] in a line: CEETOX_H295R_TESTO: CeeTox H295R High-throughput Steroidogenesis Assay for Testosterone (TESTO) (AID 2283457). The note with it: actives raise or lower the signal. An outline of the steps:
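Testosterone synthesis is assessed in human adrenocortical H295R cells after 48 h of chemical exposure, using HPLC-MS/MS of extracted medium. Activity is fitted in both directions against DMSO control.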

Read-out in test [15]: growth arrest and DNA damage 45 (GADD45A), GADD45A (gene 1647)
In words: LTEA_HepaRG_GADD45A: Life Technologies and Expression Analysis (LTEA) Assay for growth arrest and DNA damage 45 (GADD45A) using HepaRG (AID 2283458). As to conditions: mRNA level, 48 h; actives raise or lower the signal. In short, it runs like this: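 Eight-point concentration-response in HepaRG cells: 48 h chemical exposure, 0.5% DMSO vehicle, top dose 100 uM. Normalized qRT-PCR mRNA readout with bidirectional fitting relative to DMSO.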

Read-out in test [16]: Forkhead box O3 (FOXO3), FOXO3 (gene 2309)
In words: LTEA_HepaRG_FOXO3: Life Technologies and Expression Analysis (LTEA) Assay for Forkhead box O3 (FOXO3) using HepaRG (AID 2283459). The note with it: mRNA level, 48 h; actives raise or lower the signal. An outline of the steps:
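qRT-PCR readout of FOXO3 transcript, normalized to three housekeeping genes (ACTB, GAPDH, POLR2A); gain or loss fitted against 0.5% DMSO vehicle. HepaRG cells, 48 h chemical exposure, 8-point half-log series, top 100 uM.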

Read-out in test [17]: ABC Transporter (ABCB1), ABCB1 (gene 5243)
In words: LTEA_HepaRG_ABCB1: Life Technologies and Expression Analysis (LTEA) Assay for ABC Transporter (ABCB1) using HepaRG (AID 2283460). The note with it: mRNA level, 48 h; actives raise or lower the signal. An outline of the steps:
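HepaRG, 48 h exposure, 8-pt half-log series from 100 uM, 0.5% DMSO vehicle, duplicates. Readout: ABCB1 transcript by Fluidigm TaqMan qRT-PCR, housekeeping-normalized; bidirectional curve fit vs DMSO baseline.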

Read-out in test [18]: growth arrest and DNA damage 45 (GADD45B), GADD45B (gene 4616)
Put plainly: LTEA_HepaRG_GADD45B: Life Technologies and Expression Analysis (LTEA) Assay for growth arrest and DNA damage 45 (GADD45B) using HepaRG (AID 2283461). As to conditions: mRNA level, 48 h; actives raise or lower the signal. In short, it runs like this:
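Values are bidirectional concentration-response fits against 0.5% DMSO controls. Underlying data: qRT-PCR mRNA levels in human HepaRG liver cells treated 48 h in serum-free induction medium, eight concentrations topping at 100 uM.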

Read-out in test [19]: ABC Transporter (ABCC3), ABCC3 (gene 8714)
Put plainly: LTEA_HepaRG_ABCC3: Life Technologies and Expression Analysis (LTEA) Assay for ABC Transporter (ABCC3) using HepaRG (AID 2283462). The note with it: mRNA level, 48 h; actives raise or lower the signal. An outline of the steps: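 Differentiated HepaRG liver cells receive test chemicals at eight concentrations (max 100 uM) for 48 h. Expression of ABCC3 is quantified by qRT-PCR against ACTB, GAPDH and POLR2A, and activity is fitted in both directions against the DMSO control.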

Read-out in test [20]: Cytochrome P450 (CYP1A1), CYP1A1 (gene 1543)
Put plainly: LTEA_HepaRG_CYP1A1: Life Technologies and Expression Analysis (LTEA) Assay for Cytochrome P450 (CYP1A1) using HepaRG (AID 2283454). The note with it: mRNA level, 48 h; actives raise or lower the signal. An outline of the steps: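 Induction of CYP1A1 mRNA in a human hepatic cell line was measured 48 h after dosing, with 1 mM phenobarbital as induction positive control and 0.5% DMSO vehicle as baseline for bidirectional curve fitting.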

Among the data in PubChem BioAssay (EPA / NIEHS) are outcome and AC50 values, retold here.

Molecules are shown by their SMILES. Activity calls are given as the source filed them. How the source made its calls: active means hit-call score of the fitted dose curve at least 0.9, where 1 is the maximum; inactive means score below 0.9.

Chain of Fatty acid synthase (Homo sapiens) (P49327 whole entry, looked up): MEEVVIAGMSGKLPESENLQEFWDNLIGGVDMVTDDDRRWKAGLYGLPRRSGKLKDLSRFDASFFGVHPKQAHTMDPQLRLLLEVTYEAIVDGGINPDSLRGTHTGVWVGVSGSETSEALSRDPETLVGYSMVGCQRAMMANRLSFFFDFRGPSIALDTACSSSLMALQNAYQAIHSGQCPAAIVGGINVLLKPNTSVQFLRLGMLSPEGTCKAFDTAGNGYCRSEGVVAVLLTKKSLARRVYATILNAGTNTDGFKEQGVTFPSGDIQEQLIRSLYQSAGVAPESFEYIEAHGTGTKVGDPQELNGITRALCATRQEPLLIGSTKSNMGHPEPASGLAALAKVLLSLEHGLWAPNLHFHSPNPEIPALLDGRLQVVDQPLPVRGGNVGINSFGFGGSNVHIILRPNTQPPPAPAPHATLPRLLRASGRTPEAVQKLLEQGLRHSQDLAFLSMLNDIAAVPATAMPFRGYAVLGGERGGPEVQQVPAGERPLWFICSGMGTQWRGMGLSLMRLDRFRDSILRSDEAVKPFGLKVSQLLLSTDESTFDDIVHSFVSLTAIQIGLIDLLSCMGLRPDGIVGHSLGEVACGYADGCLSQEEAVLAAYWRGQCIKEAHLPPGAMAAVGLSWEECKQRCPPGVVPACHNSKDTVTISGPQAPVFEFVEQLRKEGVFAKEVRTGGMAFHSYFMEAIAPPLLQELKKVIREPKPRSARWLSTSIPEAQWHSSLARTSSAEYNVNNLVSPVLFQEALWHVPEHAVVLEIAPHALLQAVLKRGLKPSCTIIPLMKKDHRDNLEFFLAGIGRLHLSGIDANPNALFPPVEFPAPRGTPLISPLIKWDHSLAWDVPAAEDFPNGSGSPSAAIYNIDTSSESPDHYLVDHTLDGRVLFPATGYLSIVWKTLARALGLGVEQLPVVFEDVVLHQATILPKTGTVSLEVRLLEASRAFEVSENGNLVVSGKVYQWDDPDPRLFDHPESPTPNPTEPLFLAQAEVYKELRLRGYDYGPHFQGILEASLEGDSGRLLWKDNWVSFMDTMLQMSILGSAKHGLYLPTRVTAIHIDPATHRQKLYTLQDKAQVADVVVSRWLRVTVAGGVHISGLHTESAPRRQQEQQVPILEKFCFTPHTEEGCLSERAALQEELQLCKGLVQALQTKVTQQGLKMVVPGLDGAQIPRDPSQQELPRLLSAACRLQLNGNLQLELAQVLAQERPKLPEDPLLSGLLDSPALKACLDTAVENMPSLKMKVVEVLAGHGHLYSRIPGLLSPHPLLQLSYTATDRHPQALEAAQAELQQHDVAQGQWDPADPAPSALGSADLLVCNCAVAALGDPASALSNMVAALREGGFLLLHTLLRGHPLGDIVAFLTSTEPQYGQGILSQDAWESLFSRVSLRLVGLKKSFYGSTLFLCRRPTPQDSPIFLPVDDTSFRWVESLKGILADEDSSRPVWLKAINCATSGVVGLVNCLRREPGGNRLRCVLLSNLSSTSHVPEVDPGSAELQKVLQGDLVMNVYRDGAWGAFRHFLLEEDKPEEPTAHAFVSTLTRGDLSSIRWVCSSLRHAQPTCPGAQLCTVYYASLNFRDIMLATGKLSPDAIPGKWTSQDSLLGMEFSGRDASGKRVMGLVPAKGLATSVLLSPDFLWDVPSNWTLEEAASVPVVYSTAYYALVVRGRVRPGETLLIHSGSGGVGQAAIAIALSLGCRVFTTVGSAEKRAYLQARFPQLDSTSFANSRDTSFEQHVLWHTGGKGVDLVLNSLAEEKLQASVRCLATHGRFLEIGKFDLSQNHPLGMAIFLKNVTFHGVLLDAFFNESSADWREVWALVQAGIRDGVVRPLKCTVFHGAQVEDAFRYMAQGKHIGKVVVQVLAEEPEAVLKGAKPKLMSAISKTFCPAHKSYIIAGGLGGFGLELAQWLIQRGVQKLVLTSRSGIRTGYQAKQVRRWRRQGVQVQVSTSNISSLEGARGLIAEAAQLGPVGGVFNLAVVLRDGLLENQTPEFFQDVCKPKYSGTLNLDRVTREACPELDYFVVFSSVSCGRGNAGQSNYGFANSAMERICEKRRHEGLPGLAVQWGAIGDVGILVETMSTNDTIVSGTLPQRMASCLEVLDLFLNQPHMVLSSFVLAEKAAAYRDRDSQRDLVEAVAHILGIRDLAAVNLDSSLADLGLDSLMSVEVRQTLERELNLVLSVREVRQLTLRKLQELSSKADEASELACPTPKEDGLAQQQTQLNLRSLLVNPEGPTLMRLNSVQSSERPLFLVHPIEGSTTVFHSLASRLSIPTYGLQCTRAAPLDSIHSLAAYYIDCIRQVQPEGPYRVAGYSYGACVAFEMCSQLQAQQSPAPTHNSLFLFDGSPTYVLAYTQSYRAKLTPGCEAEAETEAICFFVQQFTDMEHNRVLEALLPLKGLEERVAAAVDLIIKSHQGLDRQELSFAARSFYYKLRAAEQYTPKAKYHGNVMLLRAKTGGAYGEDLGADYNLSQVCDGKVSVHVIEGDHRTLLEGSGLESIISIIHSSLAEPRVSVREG

A word on the AC50: it is the concentration giving half of the maximal activity seen. For the compound `Cc1ccc(N)cc1O`, the compound was called inactive in [1], in [3], in [5], in test [7], in [8] and in test [9]. For the same compound, the compound was classed as inactive in test [10], in test [11], in [12], in [13], in test [14] and in test [15]. Further, the outcome in [16], in test [17], in test [18] and in [19] was inactive. In addition, the AC50 in [2] was 40.9 µM (active); in test [4], 50 µM (active); in test [6], 26.3 µM (active).

In the case of `Cc1ccc(O)cc1`, the compound was called inactive in test [1], in [4], in test [5], in test [6], in test [7] and in test [8]. Moreover, the call in test [9], in test [10], in test [11], in test [12], in test [13] and in test [14] was inactive. In addition, the result in [15], in test [16], in test [17], in test [18] and in test [19] was inactive.

For the compound `Nc1ccc(Nc2ccccc2)cc1`, the AC50 was 4.03 µM (active) in [1], 50 µM (active) in [11], 10.9 µM (active) in test [20] and 63.2 µM (active) in [18]. Besides, the compound was classed as inactive in test [4], in test [5], in [6], in test [7], in test [8] and in test [9]. In addition, the outcome in test [10], in [12], in [13], in [15], in test [16] and in test [17] was inactive. For the same compound, the compound was called inactive in [19].
